Assay outcomes (PubChem)
FMDV inh = High Throughput Screening for Foot and Mouth Disease Virus Antivirals | FMDV antiviral cell-based qHTS | Potency, µM (highest dose often 57.9 µM), for the others: at the top dose activity change, negative = inhibition, hits mostly inhibitors | 1.2% of 410,000 active | AID 1159524, 2015; calls by dose curve; tested in HEK293T cells; also: read-out not given here; potency is read from the fitted curve at half-maximal effect; % is scaled to controls: 0 for no effect and ±100 for the full control effect; nearly all actives have a fitted effect of over 45% in size
CHX counter = Cycloheximide Counterscreen for Small Molecule Inhibitors of Shiga Toxin | max response, % | cell reporter, cycloheximide protein synthesis inhibition counterscreen | 12% of 300,000 active; in the data active = max response mostly above about 13%, no sharp cut-off; inactive = mostly below about 14%; also: read at 38.3 µM for the half of the compounds with a filed dose; 0% is about no effect
Shiga inhibitor = A qHTS for Small Molecule Inhibitors of Shiga Toxin; Vero cells, Shiga toxin protein synthesis inhibition reporter; inhibition, % at 38.7 µM; 9.2% of 290,000 active; AID 2315, 2010; in the data active = inhibition mostly above about 28%, no sharp cut-off; inactive = mostly below about 43%; also: 0% is about no effect
Sm TGR block = qHTS Assay for the Inhibitors of Schistosoma Mansoni Peroxiredoxins; AID 485364, 2010; Schistosoma mansoni thioredoxin glutathione reductase (TGR), Q962Y6; Potency, µM (series often up to 114 µM), for the others: at the highest dose activity change, negative = inhibition, hits mostly inhibitors; 3% of 360,000 active; purified TGR, DTNB reduction, TNB absorbance 405 nm; active = well fitted inhibition curve with a large enough effect; inconclusive = small, poorly fitted or top-dose-only effect; inactive = no such curve, though single readings can be large or run the other way; also: potency is read from the fitted curve at half-maximal effect; % is scaled to controls: 0 for no effect and ±100 for the full control effect; nearly all actives have a fitted effect of over 60% in size
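Kinetic colorimetric format: TGR-catalysed, NADPH-driven DTNB reduction monitored via TNB absorbance. Enzyme dispensed at 20 nM; compound exposure 15 min at room temperature before reaction start.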
An asterisk follows results filed as active; ? = inconclusive; . = no result given; ! = not active in a repeat; [ ] = another dose, or the depositor's remark. Only some compounds are listed: those with a hit (about 12% of all), similar ones and a draw of the others.

SMILES	FMDV inh	CHX counter	Shiga inhibitor	Sm TGR block
COCCN=C1N[C@@H](c2ccccc2)C(C(=O)OC)=C(C)N1Cc1ccccc1	-16.0%	-2.2	-3.7	22.4µM*!
CCOC(=O)c1ccccc1NC(=O)CSc1ccc(-c2sc(-c3ccccc3)nc2C)nn1	-20.1%	.	.	-3.7%
O=C(NC(=S)NC1CCCc2ccccc21)c1ccc(F)cc1 (centres undefined)	-4.2%	7.5	-10.2	17.8µM*
O=C(Nc1ccccc1)c1cccnc1N1CCOCC1	-3.3%	1.7	19.8	6.3%
O=C(c1cc(-c2cccs2)on1)N1CCOCC1	0.0%	36.9*	104.4*	-32.0%
Cc1sc(NC(=O)Nc2ccccc2)c(C(N)=O)c1C	39.8%	43.1*	72.2*	15.1%
O=P1(O)OP(=O)(O)OP(=O)(O)O1.[Al]	.	-6.2	-6.7	.
CN1c2ccccc2-c2nc3ccccc3n2C1c1cccs1 (centres undefined)	-29.1%	21.6	-16.1	1.3%
Cc1ccc(S(=O)(=O)C(CNC(=O)C(=O)NCCc2ccc(Cl)cc2)c2cccs2)cc1 (centres undefined)	?	.	.	-13.4%
CSCCC(=O)Nc1ccc(C(C)=O)cc1	.	26.6*	114.3	0.0%
COc1cccc(NC(=O)c2ccc3c(c2)C(=O)N(CC2CCCO2)C3=O)c1 (centres undefined)	16.4%	29.6*	40.4	-13.4%
COC(=O)c1c(NC(=O)Nc2ccc(Cl)cc2)sc(C)c1C	4.1%	9.9	-9.2	3.5%
CC(=O)N(C)C1=C(O)c2ccccc2C(=O)C1=O	9.2%	-4.6	18.4	4.4%
CCOC(=O)c1csc(NC(=O)C(C)(C)C)n1	9.5%	-0.5	34.6	5.8%
COc1ccc(-c2cc(OC(=O)c3cccc(C)c3)c3c(C)oc(C)c3c(=O)c2)cc1	-6.7%	.	.	12.6µM*
Cc1ccc(O)c(NC(=O)CCC2CCCCC2)c1	40.0%	34.5*	138.1*	4.2%
O=C1C(=O)N(Cc2ccncc2)C(c2cccc(O)c2)/C1=C(\O)c1ccc2c(c1)OCCO2 (centres undefined)	3.3%	32.0*	78.1*	-34.4%
Cc1ccc(-c2nc(CS(=O)(=O)CC(=O)N3CCN(c4cccc(C)c4C)CC3)c(C)o2)cc1	-9.7%	.	.	-14.7%
COc1cc(SC#N)ccc1N=Cc1c(C)[nH]n(-c2ccc(C)cc2C)c1=O	?	7.3	-1.8	5.7%
COc1ccc(C(=O)Nc2ccc(Cl)c(S(=O)(=O)N3CCOCC3)c2)cc1	25.1µM*	.	.	.
COc1ccc(C(CC(=O)c2ccc(C)cc2)C(C#N)C#N)cc1OC (centres undefined)	-3.2%	28.9*	65.5*	?
Cc1cc(=O)[nH]c(N/N=C/C=C/c2ccccc2)n1	-3.8%	14.1	22.2	-8.9%
COCCNC(=O)c1ccccc1NC(=O)c1nsc2ccccc12	12.5%	.	.	0.0%
CC1Oc2ccccc2N(CC(=O)c2ccc(F)cc2)C1=O (centres undefined)	-12.3%	23.1	17.6	-5.1%
Cc1ccc(C)c(S(=O)(=O)c2nnn3c2nc(NCc2ccc4c(c2)OCO4)c2sccc23)c1	-8.4%	.	.	4.6%
SMILES	FMDV inh	CHX counter	Shiga inhibitor	Sm TGR block
Cc1ccccc1OCC(=O)Nc1cccc(C(=O)O)c1	3.98µM*	25.7*	22.0	2.1%
CCC1CCCCN1C(=O)c1cc(-c2ccc(Cl)c(Cl)c2)on1 (centres undefined)	38.2%	39.1*	93.9*	-4.3%
Cc1ccc(NC(=O)C(=O)NCC2CCCO2)cc1C (centres undefined)	13.3%	30.9*	100.4*	.
CCOC(=O)N1CCN(C(=O)/C=C/c2ccc3c(c2)OCO3)CC1	-3.3%	-1.5	11.8	5.0%
COc1ccc(Nc2nc(-c3sc(NC(C)=O)nc3C)cs2)cc1	.	-0.9	1.1	?
Cc1cccc(N2CCN(C(=O)c3cccn4c(=O)c5cc(Cl)ccc5nc34)CC2C)c1 (centres undefined)	-19.8%	.	.	-11.7%
COCCN=C1N[C@@H](c2ccc(Br)cc2)C(C(=O)OC)=C(C)N1Cc1ccccc1	-26.0%	-2.3	5.7	15.1%
Cc1ccc(-c2ccc(SCC(=O)c3ccccc3)nn2)cc1	4.3%	30.5*	66.4	-1.9%
CCN(CC)S(=O)(=O)c1ccc(OC)c(NC(=S)Nc2cccc(C)c2C)c1	6.7%	24.0*	-13.8	-6.5%
COc1cccc(C(=O)Nc2nnc(C(C)C)s2)c1	-35.4%	27.3*	46.7*	0.0%
Cc1ccc(CSCC(=O)N2CCOCC2)cc1	23.6%	20.1*	33.7	9.1%
Cc1ccc(-c2cn3c(n2)sc2cc(C(=O)NCCCc4ccccc4)ccc23)c(C)c1	-7.4%	.	.	0.0%
Nc1nn2cc(-c3ccccc3)nc2c2ccccc12	8.9%	30.5*	70.4*	0.6%
O=C(Nc1ccc(OCC(=O)N2CCOCC2)cc1)c1cccc(Cl)c1	11.9%	20.3	26.4*	-7.9%
COc1nc(SCC(=O)Nc2ccccc2Cl)nc(N(C)C)n1	33.1%	18.3*	40.4	5.0%
O=C(/C=C/NNC(=O)c1ccc(Br)cc1)c1ccccc1	-8.7%	32.4*	83.9*	-19.2%
CCC(=O)c1ccc(OCc2ccc(C(=O)OC)cc2)cc1	?	113.0*	100.1*	5.9%
CCN1CCC(N(Cc2cccc(OC)c2)C(=O)Nc2cccc(C)c2C)CC1	-10.3%	.	.	-5.9%
CC(/C=N/NC(=O)Cn1nccc1C)=C\c1ccc(C(C)C)cc1	-24.9%	41.8*	43.1*	-4.0%
COc1cc([N+](=O)[O-])ccc1N1C(=O)C2C3C=CC(C4CC34)C2C1=O (centres undefined)	-23.2%	12.0	14.9	44.7µM*
CCCOC(=O)c1ccc(NC(=O)C(=O)NCC2CCCO2)cc1 (centres undefined)	-4.4%	-2.0	-6.0	-8.9%
COc1ccc(CCNC(=O)C(=O)NCC(c2ccc3c(c2)OCO3)N2CCOCC2)cc1OC (centres undefined)	-19.2%	.	.	0.5%
N#CCC(=O)N/N=C\c1ccc(OC/C=C/c2ccccc2)cc1	9.0%	27.4*	30.4	1.5%
O=c1c(N2CCCCC2)csc2ccc(F)cc12	33.6%	.	.	-9.6%
CCC(NC(=O)c1ccccc1NC(=O)c1ccc(OC)cc1)C(=O)N1CCCC1 (centres undefined)	44.2%	46.0*	33.6*	-3.7%
SMILES	FMDV inh	CHX counter	Shiga inhibitor	Sm TGR block
CN1c2ccccc2C(C)(C)[C@]12C=Cc1cc(O)ccc1O2	?	38.0*	57.9	-30.2%
Cc1ccc(C(=O)Nc2onc3c2CCCC3)cc1	8.91µM*	.	.	-1.4%
C=CCNC(=O)C1CCN(c2cc(C)nc(-c3ccccc3)n2)CC1	-1.1%	-2.7	-9.8	.
O=C(NCC1(N2CCOCC2)CCCCCC1)c1cnn(-c2nccc(-c3ccco3)n2)c1C1CC1	-0.4%	.	.	.
O=C(OCc1csc(-c2ccccc2)n1)c1cccs1	-24.8%	33.7*	49.0*	14.5%[11.4 µM]
Cc1ccc2oc(-c3cc(NC(=O)Cc4ccccc4)ccc3Cl)nc2c1	46.3%	.	.	0.7%
CC(=O)Nc1ccc(Cc2nc3ccccc3[nH]2)cc1	10.3%	-2.7	-3.3	.
